Assay outcomes (PubChem)
Shown are actives, neighbours in structure and some others; about 3.7% of the full set was active somewhere.
DRV1 agonist – qHTS for Agonists of Human Resolvin D1 Receptor DRV1; Probable G-protein coupled receptor 32 (Homo sapiens), O75388; CHO-K1 GPR32 beta-arrestin PathHunter luminescence, 90 min; zero percent set by DMSO-only wells; activation, % at 76.9 µM; actives 2.5% (n = 48,000);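 active = activation of at least 60% and not above a set upper limit, about 1 call in 100 departs from these limits; inconclusive = activation of 40% to 60%, or above that upper limit; inactive = activation under 40%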; note: 0% is about no effect
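Luminescent readout of beta-Gal complementation quantifies ligand-induced beta-arrestin association with GPR32 in CHO-K1 cells; 90 min compound incubation at 37 °C, detection 1 h at room temperature.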
HTT-AS promoter – Primary qHTS for Identification of Small Molecule Activators of Huntingtin-Antisense Promoter Activity; HEK293 HTT-AS promoter firefly luciferase reporter, 24 h; response scale: percent change from vehicle, -100% = no light; Potency, µM (doses to about 57.5 µM), without a hit: at the top dose activity change, positive = activation, hits mostly activators; actives 0.24% (n = 48,000); AID 1508624, 2021; note: potency is the fitted concentration of half-maximal effect; nearly all actives have a fitted effect of over 55% in size
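HEK293 luciferase promoter-reporter cells (2,500/well) plated 24 h, then compounds added at up to 57.5 uM final for 24 h at 37 °C. Firefly luminescence by Dual-Glo, normalized to vehicle (0%) and zero RLU (-100%).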
HTT prom inh – Primary qHTS for Identification of Small Molecule Inhibitors of Huntingtin Promoter Activity; HEK293 HTT promoter firefly luciferase reporter, 24 h; Potency, µM (doses to about 57.5 µM), inactives show at the highest dose activity change, negative = inhibition, hits mostly inhibitors; actives 0.93% (n = 48,000); note: potency is the fitted concentration of half-maximal effect; nearly all actives have a fitted effect of over 50% in size
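Luminescence was read after Dual-Glo reagent and a 10 min room-temperature incubation. Values were normalized to vehicle (0% activity) and zero RLU (-100% activity). Reporter HEK293 cells had been exposed to compounds (up to 57.5 uM final) for 24 h.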
GALC G270D up – A Novel Cell-Based Assay to Identify Small Molecules for B -Galactocerebrosidase; actives 0.1% (n = 45,000); 145M-Twi-hGALC-G270D cells (Twitcher mouse brain line with human GALC G270D), HMU-beta-Gal fluorescence, 48 h; P54803; Potency, µM (highest dose often 57.5 µM), usual class: activators; note: potency is the fitted concentration of half-maximal effect; 0% is about no effect; nearly all actives have a fitted effect of over 65% in size
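Brain-derived Twitcher mouse 145M-Twi cells stably expressing human GALC-G270D or wild-type GALC, treated live, then residual GALC activity read by fluorescence of HMU-b-Gal substrate (0.1 mM final) in citrate-phosphate buffer pH 5.2 with sodium taurocholate. Signal increase indicates enhancement.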
FH mod – Identification of activators of human fumarate hydratase by quantitative high-throughput screening; FH coupled MDH/diaphorase resazurin fluorescence, 15 min; Potency, µM (titrated, usually from 79.9 µM), for inactives: top-dose activity change, negative = inhibition, actives largely listed as inhibitors; Fumarate hydratase, mitochondrial (Homo sapiens), P07954; actives 0.22% (n = 54,000); note: potency is the fitted concentration of half-maximal effect; % is set by controls: 0 for no effect and ±100 for the full control effect; the screen sought activators but most active calls are inhibition curves; nearly all actives have a fitted effect of over 45% in size
B2AR arrestin ag – qHTS assay of beta-arrestin-biased ligands of beta2-adrenergic receptor: NCGC Sytravon Library Screen; HTLA Tango cells, beta-arrestin recruitment, luciferase luminescence, 18 h; Potency, µM (top dose mostly 46.1 µM), actives largely listed as activators; 44,000 tested, under 10 active; AID 1347077, 2019;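 note: potency is the fitted concentration of half-maximal effect; 0% = DMSO and full agonism = EC100 isoproterenol or metaproterenol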
Target sequence (P07550 whole entry, looked up): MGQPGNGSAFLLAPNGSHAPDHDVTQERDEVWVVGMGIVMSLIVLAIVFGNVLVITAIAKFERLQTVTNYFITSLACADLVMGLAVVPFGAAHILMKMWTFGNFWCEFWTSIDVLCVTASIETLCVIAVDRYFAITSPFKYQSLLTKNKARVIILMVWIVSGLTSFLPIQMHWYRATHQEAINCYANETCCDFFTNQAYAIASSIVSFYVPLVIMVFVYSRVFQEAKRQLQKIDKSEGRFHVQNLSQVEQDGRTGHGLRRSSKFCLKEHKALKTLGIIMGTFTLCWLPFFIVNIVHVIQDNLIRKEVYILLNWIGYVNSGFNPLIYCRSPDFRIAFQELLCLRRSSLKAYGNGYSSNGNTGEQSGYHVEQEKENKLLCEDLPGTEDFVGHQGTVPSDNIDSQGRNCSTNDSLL
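Tango cells (recombinant beta2-AR, beta-arrestin, tTA-driven luciferase), 1500/well in DMEM 1% FBS, treated 18 h at 37 °C with compounds up to 46 µM; luciferin mix added, luminescence read after 15 min; %activity curves fitted and curve-classed.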
* = called active by the depositor; i = inactive; u = inconclusive; x = no result given; [ ] = remark or other dose. Unless noted, calls come from the whole dose curve; as a rule, active = well fitted curve in the direction sought with a large enough effect; inconclusive = small, poorly fitted or top-dose-only effect, or another doubt; inactive = no such curve, though single readings can be large; an effect the other way counts as inactive or inconclusive.

SMILES | DRV1 agonist | HTT-AS promoter | HTT prom inh | GALC G270D up | FH mod | B2AR arrestin ag
CCOC(=O)c1ccc(N2C(=O)c3[nH]nc(-c4ccc(OCC)cc4)c3C2c2cccs2)cc1 (stereo unspecified) | 8 | -37% | u | i | -20% | i
Cc1ccc(NC(=O)c2cc(S(=O)(=O)NCCc3ccc(Cl)cc3)ccc2F)cc1 | 36 | -33% | u | i | u | i
COc1ccc(NC(=O)[C@H]2O[C@@H]3OC(C)(C)O[C@@H]3[C@H]3OC(C)(C)O[C@H]32)c(OC)c1 | 97* | 11% | 24% | i | -6% | i
CC1(C)CCCC2(C)C1CC(=O)C13CC(CCC12)C(O)(CO)C3 (stereo unspecified) | x | x | x | x | -1%[53.3 µM] | x
CCN(CC)CCCNC(=O)c1ccc2c(c1)NC(=O)C(CS(=O)(=O)Cc1cccc(Br)c1)N2 (stereo unspecified) | -11 | -22% | -14% | 35µM* | -13% | i
O=C(NC1CCCCC1)c1cc(Nc2cccc(C(F)(F)F)c2)nc2ccccc12 | 7 | -6% | -21% | i | -4% | i
COc1cc(OC)c(C(=O)NCc2nc(-c3ccccc3)no2)cc1OC | 71* | 7%[11.5 µM] | -19% | i | -23% | i
CNS(=O)(=O)c1ccc2c(c1)/C(=C/c1[nH]c3c(c1CCCN1CCN(C)CC1)CCCC3)C(=O)N2 | x | x | x | x | 26% | x
CN(C(=O)Nc1cn(C)c(=O)c2ccccc12)c1ccccc1 | -60 | -23% | -16% | i | 35µM*[activator] | i
CN(C1CCCCC1)S(=O)(=O)c1ccc(C(=O)Nc2sc3c(c2C(N)=O)CC(C)(C)NC3(C)C)cc1 | 118* | -8% | -20% | i | -6% | i
CC(=O)OC1CC(O)(C(C)C)C2C(OC(=O)c3ccc(O)cc3)C=C(C)C(=O)CC12C (stereo unspecified) | x | x | x | x | -3%[53.3 µM] | x
C#CCN(Cc1cc2c(=O)n(C)c(CN3CCN(C)CC3)nc2cc1Cl)c1ccc(C(=O)NCc2cccnc2)cc1 | x | x | x | x | 5% | x
CCCC(=O)N(c1ccc2oc(C)c(C(C)=O)c2c1)S(=O)(=O)c1ccc(CC)cc1 | 3 | -54% | 5µM* | i | -12% | i
O=C(COc1ccc(F)cc1)Nc1ccc2nc(SCc3ccccc3)sc2c1 | 0 | 5% | 6% | i | 4% | i
Cc1ccc(Nc2c3c(nc4ccccc24)CCC3)cc1F | -24 | -51% | u | i | -15% | i
COc1cc(NC(=O)CN(c2cc(C)cc(C)c2)S(=O)(=O)c2c(C)[nH]c(=O)[nH]c2=O)cc(OC)c1 | 12 | -16% | -22%[11.5 µM] | i | -5% | i
O=C1c2ccccc2CCc2ccccc21 | 11 | 13% | 7% | i | -2%[53.3 µM] | x
Cc1nc2cccnc2n1C1CCN(S(=O)(=O)c2ccc(Cl)cc2)CC1 | 49 | x | x | x | x | i
CS(=O)(=O)c1ccc([C@@H](C[C@H]2CCC(=O)C2)C(=O)Nc2cnccn2)cc1Cl | x | x | x | x | 1%[162 µM] | x
Cn1ccc2c(OCC(=O)NCc3ccc(F)cc3)cccc2c1=O | 68* | -19% | -16% | i | -8% | i
O=c1cc(-c2ccccc2)c2ccc3c(c2o1)CN(Cc1ccccc1)CO3 | -13 | -21% | -23% | i | 2% | i
NC(=NCCCCCCN=C(N)N=C(N)Nc1ccc(Cl)cc1)N=C(N)Nc1ccc(Cl)cc1 | x | -8% | 32% | x | 13%[53.3 µM] | x
COc1ccccc1CN[C@H]1CCCN[C@H]1c1ccccc1 | x | x | x | x | 6% | x
COC(=O)c1ccc(NC(=O)C2CCN(C(=O)c3ccc(F)cc3)CC2)cc1 | 61* | -12% | -23% | i | -5% | i
COc1ccc(CNC(=O)c2cnn(-c3ccc(C)cc3)c2-n2cccc2)cc1OC | -2 | -37% | 16µM* | i | -4% | i
SMILES | DRV1 agonist | HTT-AS promoter | HTT prom inh | GALC G270D up | FH mod | B2AR arrestin ag
CCc1ccc(Sc2cc(C(=O)NC(C)CC)c3ccccc3n2)cc1 (stereo unspecified) | 75* | -22% | -27% | i | -18% | i
Cc1nc2cccnc2n1C1CCN(C(=O)Nc2ccc(Cl)cc2)CC1 | 88* | 10% | 9% | i | -9% | i
C/C(=C/CO)CC[C@@H]1[C@@]2(C)CCC[C@](C)(C(=O)O)C2CC[C@@]1(C)O (stereo partly specified) | x | x | x | x | 2%[53.3 µM] | x
O=C(OCC1=CC(Cl)C(O)C(OC(=O)c2ccccc2)C1O)c1ccccc1 (stereo unspecified) | x | x | x | x | 3%[20.6 µM] | x
CC(C)(O)C1CC=C(C(=O)OC[C@H]2O[C@@H](Oc3cc(C(=O)O)cc(O)c3O)[C@H](O)[C@@H](O)[C@@H]2O)CC1 (stereo partly specified) | x | x | x | x | 2%[53.3 µM] | x
CC(C)n1c(=N)c(C(=O)NCc2cccnc2)cc2c(=O)n3ccccc3nc21 | -7 | 5% | -13% | 4µM* | 5% | i
Cc1cc(C)c(NC(=O)Cn2c(=O)oc3cc(S(=O)(=O)N4CCCCCC4)ccc32)c(C)c1 | 9 | -42% | 10µM* | i | -11% | i
CCCCN1CC(c2nc3ccccc3n2CCCCOc2ccccc2C)CC1=O (stereo unspecified) | u | -51% | u | i | u | i
Nc1nc2c(ncn2C2OC3COP(=O)(O)OC3C2O)c(=O)[nH]1 (stereo unspecified) | x | x | x | x | 0% | x
CC12CC34CC(O)C5C(CO)(CO)CC(=O)CC5(C)C3CC1C2C4 (stereo unspecified) | x | x | x | x | 9%[53.3 µM] | x
COc1c(C(C)C)c(O)c(O)c2c1C(OC)[C@H]1OC(=O)[C@@]23CCCC(C)(C)[C@H]13 (stereo partly specified) | x | x | x | x | 13µM* | x
Cc1ccc2c(CNCCc3ccccc3)c(C(=O)O)n(Cc3ccccc3C)c2c1 | 66* | -20% | -8% | i | -21% | i
CCOc1ccc(-c2csc3ncnc(Nc4cccc(O)c4)c23)cc1 | u | -29% | u | i | u | i
CC(C)(C)C(=O)CN1C(=O)[C@H](NC(=O)Nc2cccc(C(=O)O)c2)CN(C2CCCCC2)c2ccccc21 | x | x | x | x | -4% | x
